# MITF inh: blocks human microphthalmia-associated transcription factor; inhibition, % at 2.6 µM; AID 1259374; AlphaScreen MITF homodimerization, bead proximity signal; O75030; actives 0.91% (n = 650,000); in the data active means inhibition above about 50%;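 further: 0% = vehicle wells with protein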
# FBW7 activator: human FBW7 E3 ligase activation, primary screen. AlphaScreen FBW7–phospho-cyclin E peptide binding, activator screen. actives 0.13% (n = 650,000). AID 1259310. Q969H0. normalized activity (activation), % at 26.1 µM; in the data active means normalized activity above about 1.9%;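 further: purified mutant Fbw7 with reduced substrate affinity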
# GPR151 ag: human GPR151 activation; Q8TDV0; PathHunter beta-arrestin GPR151 cells, luminescence; activation, % at 11.2 µM; actives 1% (n = 650,000); AID 1508602; in the data active means activation above about 4.9%;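 further: 0% = median of compound wells and 100% = cells with positive control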
# TEAD-YAP inh: TEAD-YAP interaction inhibition; HEK-TIYL cells, TEAD-Gal4/YAP UAS-luciferase luminescence; inhibition, % at 9.12 µM; actives 1.4% (n = 640,000); in the data active means inhibition above about 32%;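 further: 0% = median of test compound wells and 100% = reference inhibitor wells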
# GPR151 confirm: confirmation of human GPR151 activators; shares compounds with GPR151 ag; GPR151 PathHunter beta-arrestin cells, luminescence, 90 min; % of EA-reagent control over plate median; activation, % at 11.2 µM; 6,700 tested, under 10 active;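 active means mean percent activation across replicates above the confirmation screen cutoff of 4.91%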
# GPR119 ag: GPR119 activation, counter-screen for GPR151 activators. activation, % at 11.2 µM. GPR119 PathHunter beta-arrestin cells, luminescence, 90 min; 0 = compound-well median, 100 = enzyme-acceptor control. actives 0.3% (n = 6,700). shares compounds with GPR151 ag;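 active means mean percent activation in the counterscreen above 29.09%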;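 further: counterscreen on off-target GPR119 to flag nonselective hits from the GPR151 activator screen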
# Target sequence (Q8TDV5 whole entry, looked up): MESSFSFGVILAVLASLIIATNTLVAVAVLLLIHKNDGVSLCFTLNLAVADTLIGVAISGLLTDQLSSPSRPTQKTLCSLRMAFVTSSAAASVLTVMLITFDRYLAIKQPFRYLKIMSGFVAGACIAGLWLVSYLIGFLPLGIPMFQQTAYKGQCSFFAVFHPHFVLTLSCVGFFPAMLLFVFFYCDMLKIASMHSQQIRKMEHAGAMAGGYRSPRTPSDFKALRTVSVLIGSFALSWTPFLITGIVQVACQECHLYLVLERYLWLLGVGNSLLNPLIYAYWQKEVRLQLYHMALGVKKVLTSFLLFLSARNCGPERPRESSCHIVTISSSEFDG
# * = called active by the depositor; · = no result given. Most compounds without a hit are left out; they make up all but 3.4% or so of the library.
SMILES,MITF inh,FBW7 activator,GPR151 ag,TEAD-YAP inh,GPR151 confirm,GPR119 ag
Cc1ccc(CN2CCN(C(=O)C3CCC3)CC2)cc1,7,0,5.0*,-3,1,8
CCN(CC(=O)NC(C)C)C(=O)C(CCSC)NC(=O)c1cccc(C)c1 (stereo unspecified),-9,0,6.3*,3,1,-2
Cc1cc(C(C)(C)C)ccc1OCCCNCCN,10,0,4,1,·,·
Cc1noc(CNC(=O)c2ccc3ccccc3n2)n1,10,0,5.4*,-8,0,-8
CCOC(=O)CC1=CSC2=NC(C(F)(F)F)(C(F)(F)F)NC(=O)N12,5,0,5.6*,7,0,-2
c1ccc(-c2nc(NCCN3CCOCC3)c3ncn(-c4ccccc4)c3n2)cc1,16,0,0,28,·,·
NC(=O)c1ccc(NC(=O)COC(=O)c2cc3c(s2)CCC3)cc1,49,0,-1,1,·,·
Cc1cc(=O)oc2c(C)c(OCC(=O)N(C)C)ccc12,3,1,18*,-7,0,-3
Cc1cc(N)c2ccccc2[n+]1CCCCCCCCCCCCCC[n+]1c(C)cc(N)c2ccccc21,-16,0,6.6*,84*,1,-6
Cc1ccc(NC(=O)C2CC(Cl)=CCC2C(=O)O)cc1[N+](=O)[O-] (stereo unspecified),-6,0,18*,9,0,-4
CCC(C)c1ccccc1OCCON1C(=O)CCC1=O (stereo unspecified),-21,0,7.1*,8,2,2
O=C(c1ccccc1F)N1CCN(C2CCCCC2)CC1,36,0,3,0,·,·
COc1ccc(NC(=S)NCC(O)c2ccccc2)c(OC)c1 (stereo unspecified),3,0,0,12,·,·
O=C1C(Cl)=C(Cl)C(=O)N1c1ccc(I)cc1,24,0,-1,7,·,·
CC1C2CCCN2CCN1Cc1cccc([N+](=O)[O-])c1 (stereo unspecified),5,1,9.7*,-8,-1,-9
CCSCCOC(=O)C1=C(C)NC2=C(C(=O)CC(c3cccs3)C2)C1c1ccc(OC)c(OC)c1 (stereo unspecified),-14,0,-1,-10,·,·
COc1ccc(OCC(O)CNCCC(C)C)c(C(C)(C)C)c1 (stereo unspecified),31,0,0,0,·,·
COc1ccccc1N1C(=O)/C(=C2/C(=O)N(C(C)=O)c3ccccc32)SC1=S,23,0,6.5*,-5,-2,-9
O=C(NCc1cccnc1)c1cc(-c2ccc(F)cc2)no1,14,0,5.0*,-23,0,-6
Cn1c2ccccc2c(=O)c2c(=O)n(CCc3ccccc3)c(-c3ccco3)nc21,-12,0,9.4*,-2,0,-5
CCC(CC)C(=O)Nc1c2c(nn1-c1ccc(OC)cc1)CS(=O)(=O)C2,-4,0,7.4*,-2,-1,8
Cn1c(=O)[nH]c(=O)c2c1nc(NCc1ccccc1)n2Cc1ccccc1,6,0,0,-2,·,·
O=C(NCc1ccc2c(c1)OCO2)C1CC2CCCN2C12C(=O)Nc1ccccc12 (stereo unspecified),-8,0,5.1*,3,0,3
COCCn1c(SCC(=O)Nc2ccc(C)c(C)c2)nnc1C(C)C,7,0,8.2*,12,0,0
O=C(c1ccc(Br)cc1)N1CCC(Nc2ccc3cnccc3c2)CC1,20,1,0,12,·,·
SMILES,MITF inh,FBW7 activator,GPR151 ag,TEAD-YAP inh,GPR151 confirm,GPR119 ag
Cc1c(Cl)c(C(F)(F)F)nn1CC(=O)Nc1ccccc1C(F)(F)F,14,0,2,8,·,·
c1ccc(CSc2nnc(NC3=NCCCCC3)s2)cc1,-2,0,-1,-52,·,·
CC(C)(C)NS(=O)(=O)c1ccc(NC(=O)COc2ccc3ccccc3c2)cc1,0,0,1,10,·,·
Cc1cc(C)c(NC(=O)/C(C#N)=C\c2ccco2)c(C)c1,-16,0,6.3*,5,-1,-1
CCOC(=O)c1c(-c2ccc(C)o2)csc1NC(=O)c1cccs1,11,0,8.2*,2,-1,2
COc1cc(OC)cc(-c2nc(=S)[nH][nH]2)c1,-6,0,6.8*,11,1,10
COc1cccc2cc(C(=O)C3=C(O)C(=O)N(Cc4ccco4)C3c3cccnc3)oc12 (stereo unspecified),-2,0,5.4*,11,0,9
C=Cc1ccc(CC2(C)C(=O)Nc3ccc(OC)cc32)cc1 (stereo unspecified),-4,0,0,1,·,·
O=C1c2ccccc2C(=O)N1c1ccccc1,21,0,-2,9,·,·
CC(C)NC(=O)CSc1cc(=O)n(C)c2cc(Cl)ccc12,5,0,-1,-9,·,·
CCCCNC(=O)C(CC)Sc1nnc(-c2ccccc2)c(-c2ccccc2)n1 (stereo unspecified),8,0,5.5*,1,0,6
CCC(=O)Nc1sc2c(c1C(=O)Nc1ccc(OC)cc1)CCC(C(C)(C)C)C2 (stereo unspecified),1,0,8.8*,-1,-2,-11
O=C(NNC(=O)c1ccccc1-c1ccccc1C(=O)O)c1ccco1,-3,0,1,-2,·,·
O=C(Nc1cc(Cl)ccc1Cl)c1cc(S(=O)(=O)N2CCCCC2)ccc1F,5,0,1,6,·,·
Clc1ccccc1N1CCN(Cc2ccc(Br)o2)CC1,40,1,0,3,·,·
CC(=O)C1=C(O)C(=O)N(Cc2cccnc2)C1c1ccc(O)cc1 (stereo unspecified),-13,0,5.4*,10,1,17
COCCn1c(C)cc(/C=C2/C(=O)NC(=O)N(C3CCCCC3)C2=O)c1C,8,0,7.0*,9,-1,-12
CCc1ccc(CCC(=O)Nc2ncc(Cc3ccccc3F)s2)o1,11,0,-1,15,·,·
COc1ccc(C(=O)CCN2CCCC(C)C2)cc1 (stereo unspecified),-1,0,1,-6,·,·
Cc1nnc(SCc2ccc(Cl)cc2)nc1C,7,0,5.2*,-22,0,-5
COc1ccc(C(=O)OCCCOC(=O)c2ccc(OC)cc2OC)c(OC)c1,24,0,5.9*,-21,1,8
Cc1ccccc1C(=O)N/N=C/c1ccc(OCC(=O)N2CCCCC2)cc1,12,0,6.7*,4,1,8
COc1ccc(NC(=O)Nc2ccc(F)cc2F)c([N+](=O)[O-])c1,-10,0,5.0*,-14,0,6
CC(C)c1[nH]nc2c1C(C(C)C)C(C#N)=C(N)O2 (stereo unspecified),3,0,8.3*,0,1,-6
CCCNc1ccc2ncc(-c3cccc(O)c3)n2n1,-15,0,-1,0,·,·
